Source: the supplement of paper PMC6555819

Key:
Test in all cases: PBM binding z-score (relative to random genomic background probes); higher = stronger binding; sequences stand for … in GC…GCGATTGACAGCGTAGAATGAAGG
[1] = system: FXR:RXRa (NR concentration 270 nM, RXRa partner concentration 90 nM)
Outline: (§1)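 For binding z-scores, the reference was random background probes on custom Agilent 4×180K protein-binding microarrays. These arrays were incubated 1 h with ligand-free nuclear receptor dimers in PBS pH 7.4, 2% milk, 0.02% Triton X-100, 1 mM DTT, 0.2 mg/mL BSA and 0.4 mg/ml salmon testes DNA. Fluorescence was scanned after antibody detection of each partner (one per run) and regression-normalized.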

[2] = system: LXRa:RXRa (NR concentration 270 nM, RXRa partner concentration 90 nM)
Outline: as §1

[3] = system: LXRa homodimer (NR concentration 270 nM)
Outline: as §1

[4] = system: LXRb:RXRa (NR concentration 270 nM, RXRa partner concentration 90 nM)
Outline: as §1

[5] = system: LXRb homodimer (NR concentration 270 nM)
Outline: as §1

[6] = system: PPARa:RXRa (NR concentration 270 nM, RXRa partner concentration 90 nM)
Outline: as §1

[7] = system: PPARg:RXRa (NR concentration 180 nM, RXRa partner concentration 90 nM)
Outline: as §1

[8] = system: PPARg:RXRa 270nM:90nM, anti-RXR (NR concentration 270 nM, RXRa partner concentration 90 nM)
Outline: as §1

[9] = system: PPARg:RXRa 30nM:10nM, anti-RXR (NR concentration 30 nM, RXRa partner concentration 10 nM)
Outline: as §1

[10] = system: PPARg:RXRa 90nM:30nM, anti-RXR (NR concentration 90 nM, RXRa partner concentration 30 nM)
Outline: as §1

[11] = system: PPARg:RXRa DBDmut IVT, anti-RXR (DBD mutation: RXRa K156A/R161A, NR concentration 270 nM, RXRa partner concentration 90 nM)
Outline: as §1

[12] = system: PPARg:RXRa IVT, anti-PPARg (NR concentration 270 nM, RXRa partner concentration 90 nM)
Outline: as §1

[13] = system: PPARg DBDmut:RXRa IVT, anti-PPARg (DBD mutation: PPARg1 K132A/R137A, NR concentration 270 nM, RXRa partner concentration 90 nM)
Outline: as §1

[14] = system: PPARg DBDmut IVT, anti-PPARg (DBD mutation: PPARg1 K132A/R137A, NR concentration 270 nM)
Outline: as §1

[15] = system: PPARg homodimer (NR concentration 180 nM)
Outline: as §1

[16] = system: PXR:RXRa (NR concentration 270 nM, RXRa partner concentration 90 nM)
Outline: as §1

[17] = system: PXR homodimer (NR concentration 270 nM)
Outline: as §1

[18] = system: RARa:RXR (NR concentration 270 nM, RXRa partner concentration 90 nM)
Outline: as §1

[19] = system: RARa homodimer (NR concentration 270 nM)
Outline: as §1

[20] = system: RARb:RXRa (NR concentration 270 nM, RXRa partner concentration 90 nM)
Outline: as §1

Work on TCTTGTAGATCAATAGAGGTTAAAAAAGTGCGCT yielded a PBM binding z-score [1] of 0.88, a PBM binding z-score [2] of 4.42 and a PBM binding z-score [3] of 1.13. The PBM binding z-score [4] was 2.5, the PBM binding z-score [5] was 0.00759 and the PBM binding z-score [6] was 2.06. For the same sequence, the PBM binding z-score [7] was 0.202, the PBM binding z-score [8] was 1.65 and the PBM binding z-score [9] was 2.75. The PBM binding z-score [10] was 2.06, the PBM binding z-score [11] was 1.82 and the PBM binding z-score [12] was 1.24. It also gave a PBM binding z-score [13] of 0.792, a PBM binding z-score [14] of 0.476 and a PBM binding z-score [15] of 0.579. The PBM binding z-score [16] was 2.56, the PBM binding z-score [17] was 0.23 and the PBM binding z-score [18] was 1.79. It also gave a PBM binding z-score [19] of 0.767 and a PBM binding z-score [20] of 0.762.

Sequence CGTCAAAGTTCAAGGTAACGTACCAGAAAGCAGC has a PBM binding z-score [1] of 6.54, a PBM binding z-score [2] of 5.59 and a PBM binding z-score [3] of 3.17. For the same sequence, the PBM binding z-score [4] was 3.47, the PBM binding z-score [5] was 1.03 and the PBM binding z-score [6] was 4.79. It also gave a PBM binding z-score [7] of 4.38, a PBM binding z-score [8] of 5.05 and a PBM binding z-score [9] of 1.94. For the same sequence, the PBM binding z-score [10] was 4.24, the PBM binding z-score [11] was 0.681 and the PBM binding z-score [12] was 2.41. For the same sequence, the PBM binding z-score [13] was 0.882, the PBM binding z-score [14] was 0.599 and the PBM binding z-score [15] was 4.5. The PBM binding z-score [16] was 4.28, the PBM binding z-score [17] was 3.52 and the PBM binding z-score [18] was 3.57. For the same sequence, the PBM binding z-score [19] was 2.48 and the PBM binding z-score [20] was 5.12.

With TCTTGTAGATCAACAGGCGGTTAAGAAAGATCGA the PBM binding z-score [1] was 0.118, the PBM binding z-score [2] was 0.174 and the PBM binding z-score [3] was -0.388. It also gave a PBM binding z-score [4] of 0.205, a PBM binding z-score [5] of -0.307 and a PBM binding z-score [6] of 0.615. The PBM binding z-score [7] was -0.161, the PBM binding z-score [8] was 1.12 and the PBM binding z-score [9] was 2.44. For the same sequence, the PBM binding z-score [10] was 1.81, the PBM binding z-score [11] was 1.91 and the PBM binding z-score [12] was 0.45. It also gave a PBM binding z-score [13] of 0.508, a PBM binding z-score [14] of 0.822 and a PBM binding z-score [15] of -0.291. The PBM binding z-score [16] was 0.038, the PBM binding z-score [17] was -0.259 and the PBM binding z-score [18] was 0.363. For the same sequence, the PBM binding z-score [19] was -0.0268 and the PBM binding z-score [20] was -0.0147.

Work on ATCTCTAGGTAAGACTCAGCTCAGTGAAGAACGC yielded a PBM binding z-score [1] of 0.197, a PBM binding z-score [2] of 0.324 and a PBM binding z-score [3] of 0.483. It also gave a PBM binding z-score [4] of -0.157, a PBM binding z-score [5] of 0.984 and a PBM binding z-score [6] of -0.198. It also gave a PBM binding z-score [7] of 0.0541, a PBM binding z-score [8] of -0.171 and a PBM binding z-score [9] of 0.317. It also gave a PBM binding z-score [10] of 0.109, a PBM binding z-score [11] of 1.68 and a PBM binding z-score [12] of 1.02. For the same sequence, the PBM binding z-score [13] was 0.287, the PBM binding z-score [14] was 1.14 and the PBM binding z-score [15] was 0.51. For the same sequence, the PBM binding z-score [16] was -0.0635, the PBM binding z-score [17] was 0.232 and the PBM binding z-score [18] was -0.0237. For the same sequence, the PBM binding z-score [19] was 0.868 and the PBM binding z-score [20] was -0.0169.

In the case of CCAGACAGGTGAGAAGGTAACACAGCCTCGATTA, the PBM binding z-score [1] is reported as 0.191, the PBM binding z-score [2] is reported as 0.2 and the PBM binding z-score [3] is reported as 0.0952. The PBM binding z-score [4] was 0.413, the PBM binding z-score [5] was -0.0709 and the PBM binding z-score [6] was 1.1. The PBM binding z-score [7] was 0.941, the PBM binding z-score [8] was 0.656 and the PBM binding z-score [9] was 0.112. The PBM binding z-score [10] was 0.637, the PBM binding z-score [11] was 1 and the PBM binding z-score [12] was 0.723. The PBM binding z-score [13] was -0.672, the PBM binding z-score [14] was -0.419 and the PBM binding z-score [15] was 0.988. The PBM binding z-score [16] was -0.0224, the PBM binding z-score [17] was 0.73 and the PBM binding z-score [18] was 0.409. The PBM binding z-score [19] was 0.978 and the PBM binding z-score [20] was 0.799.

AGTCAAAGTTCGTCTAGGTAACGTAAGATATGCT showed a PBM binding z-score [1] of 1.46, a PBM binding z-score [2] of 1.16 and a PBM binding z-score [3] of 0.363. The PBM binding z-score [4] was 0.787, the PBM binding z-score [5] was -0.0526 and the PBM binding z-score [6] was 1.84. It also gave a PBM binding z-score [7] of 2.79, a PBM binding z-score [8] of 3.39 and a PBM binding z-score [9] of 1.44. The PBM binding z-score [10] was 2.71, the PBM binding z-score [11] was -0.0534 and the PBM binding z-score [12] was 1.36. For the same sequence, the PBM binding z-score [13] was 0.664, the PBM binding z-score [14] was 0.773 and the PBM binding z-score [15] was 1.41. It also gave a PBM binding z-score [16] of 1.99, a PBM binding z-score [17] of 1.83 and a PBM binding z-score [18] of 1.34. The PBM binding z-score [19] was 0.143 and the PBM binding z-score [20] was 2.54.
